Measured values reported in the supplement of paper PMC6555819.

Columns and labels:
Assay in all cases: PBM binding z-score (relative to random genomic background probes); higher = stronger binding; sequences stand for … in GC…GCGATTGACAGCGTAGAATGAAGG
[1] = test system: PPARg:RXRa DBDmut IVT, anti-RXR (DBD mutation: RXRa K156A/R161A, NR concentration 270 nM, RXRa partner concentration 90 nM)
Outline: (§1)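 Binding z-scores take random background probes as their reference. They come from custom Agilent 4×180K protein-binding microarrays incubated 1 h with ligand-free nuclear receptor dimers, with antibodies against each partner (one per run) detecting binding. Scanned fluorescence was regression-normalized.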

[2] = test system: PPARg:RXRa IVT, anti-PPARg (NR concentration 270 nM, RXRa partner concentration 90 nM)
Outline: as §1

[3] = test system: PPARg DBDmut:RXRa IVT, anti-PPARg (DBD mutation: PPARg1 K132A/R137A, NR concentration 270 nM, RXRa partner concentration 90 nM)
Outline: as §1

[4] = test system: PPARg DBDmut IVT, anti-PPARg (DBD mutation: PPARg1 K132A/R137A, NR concentration 270 nM)
Outline: as §1

[5] = test system: PPARg homodimer (NR concentration 180 nM)
Outline: as §1

[6] = test system: PXR:RXRa (NR concentration 270 nM, RXRa partner concentration 90 nM)
Outline: as §1

[7] = test system: PXR homodimer (NR concentration 270 nM)
Outline: as §1

[8] = test system: RARa:RXR (NR concentration 270 nM, RXRa partner concentration 90 nM)
Outline: as §1

[9] = test system: RARa homodimer (NR concentration 270 nM)
Outline: as §1

[10] = test system: RARb:RXRa (NR concentration 270 nM, RXRa partner concentration 90 nM)
Outline: as §1

[11] = test system: RARb homodimer (NR concentration 270 nM)
Outline: as §1

[12] = test system: RARg:RXRa (NR concentration 270 nM, RXRa partner concentration 90 nM)
Outline: as §1

[13] = test system: RARg homodimer (NR concentration 270 nM)
Outline: as §1

[14] = test system: RXRa DBDmut IVT, anti-RXR (DBD mutation: RXRa K156A/R161A, NR concentration 90 nM)
Outline: as §1

[15] = test system: RXRa homodimer (NR concentration 180 nM)
Outline: as §1

[16] = test system: THRa:RXRa (NR concentration 90 nM, RXRa partner concentration 90 nM)
Outline: as §1

[17] = test system: THRa homodimer (NR concentration 90 nM)
Outline: as §1

[18] = test system: VDR:RXRa (NR concentration 270 nM, RXRa partner concentration 90 nM)
Outline: as §1

[19] = test system: VDR homodimer (NR concentration 270 nM)
Outline: as §1

Row | Sequence | PBM binding z-score [1] | PBM binding z-score [2] | PBM binding z-score [3] | PBM binding z-score [4] | PBM binding z-score [5] | PBM binding z-score [6] | PBM binding z-score [7] | PBM binding z-score [8] | PBM binding z-score [9] | PBM binding z-score [10] | PBM binding z-score [11] | PBM binding z-score [12] | PBM binding z-score [13] | PBM binding z-score [14] | PBM binding z-score [15] | PBM binding z-score [16] | PBM binding z-score [17] | PBM binding z-score [18] | PBM binding z-score [19]
1 | GGAACGAGGGCAAGTTGATAGCTGAGTTTGATGG | 3.45 | 2.67 | 0.246 | -0.342 | 0.0769 | 0.535 | 0.363 | 0.267 | -0.269 | 2.57 | 1.5 | 1.45 | 2.07 | 2.58 | 0.669 | 1.09 | 0.0146 | 0.643 | 1.84
2 | GCTTGCAGATCAAGGTTAAGAAAGACTAAGCTAA | 0.163 | 0.227 | -0.556 | -0.251 | -0.687 | 0.18 | -0.42 | 0.588 | -0.293 | 0.686 | -0.0263 | 0.321 | 0.141 | -0.00088 | 0.55 | 1.16 | -0.514 | -0.0251 | -0.323
3 | AGAACGAGGGCACGCGGAGTTGATAGCAGAGTAG | 4.28 | 4.01 | 0.563 | -0.521 | 0.0413 | 1.45 | -0.14 | 1.12 | -0.653 | 2.64 | 1.42 | 2.32 | 2.41 | 1.91 | 1.66 | 1.82 | -0.0223 | 1.95 | 1.18
4 | GCTATTGGTTGAAAGGGCAACCGAATGATTCTCG | 0.217 | 0.624 | 0.114 | -0.668 | 0.512 | 0.73 | 0.0657 | 1.48 | 0.176 | 1.87 | 1.94 | 1.33 | 1.27 | 0.0979 | 1.32 | 0.466 | -0.293 | 0.563 | 0.0908
5 | GGAACGTGGGCAAGTTGATAGCAGAGTTTGATGG | 0.19 | -0.544 | -0.762 | -0.713 | -0.313 | -0.46 | 0.121 | -0.634 | -0.639 | -0.191 | -0.282 | -0.487 | -0.279 | 0.175 | -0.184 | -0.685 | -0.691 | -0.629 | 0.343
6 | ATACCAAGGTGATCGTGAGGTCGTCGATACTAAC | 0.722 | 1.25 | 0.727 | 0.964 | 0.798 | 2.36 | 0.524 | 1.84 | 0.592 | 1.3 | 1.61 | 2.45 | 0.868 | 0.301 | 1.56 | 3.52 | 2.54 | 2.72 | 1.95
7 | TGAATGAGGTTAAAGATCAGAGAACGTGGCGTCG | 1.89 | 3.53 | 1.38 | 0.333 | 0.79 | 2 | 0.0576 | 3.32 | 0.124 | 1.98 | 0.55 | 2.23 | 1.36 | 1.15 | 3.86 | 2.28 | 0.132 | 1.8 | 0.373
8 | CAAACTAGGTCAAGAGGTCAACGTCCGCTTCCCG | 8.45 | 8.58 | 3.13 | 2.14 | 8.6 | 6.18 | 1.76 | 7.72 | 4.74 | 5.47 | 5.63 | 7.92 | 7.74 | 2.76 | 7.68 | 4.5 | 2.96 | 5.97 | 3.84
9 | CCTACTAGTTGACCATAAGGGCAACCGAAGCTCG | 0.2 | 0.479 | 0.235 | -0.627 | 1.22 | 0.406 | 0.317 | 0.81 | 1.01 | 1.39 | 1.92 | 0.922 | 0.714 | 0.0414 | 0.509 | 1.75 | 1.28 | 0.471 | 0.643
10 | CCTACTTGGTCAAGGTCACACACGCTATAGGTAC | 2.5 | 3.56 | 0.858 | 1.02 | 3.34 | 4.31 | 1.72 | 4.29 | 2.21 | 4.18 | 4.57 | 4.56 | 4.86 | 2.17 | 4.71 | 4.06 | 4.41 | 3.97 | 3.28
11 | AGAACGAGGCCACGCTGAGTTGATAGCAGAGTAG | 3.08 | 2.31 | 0.24 | 0.0825 | -0.457 | -0.0371 | -0.451 | -0.283 | -0.379 | 1.17 | 0.176 | 0.764 | 1.22 | 0.267 | 0.15 | 1.02 | -0.00748 | 0.045 | 0.389
12 | CTCGAAAGGTCGGGTGAGGTGAGTATACGGATAA | 0.384 | 1.74 | 0.713 | 0.324 | 1.4 | 3.82 | 0.334 | 3.01 | 0.691 | 3.52 | 3.12 | 3.42 | 3.43 | 0.73 | 3.05 | 5.11 | 1.91 | 3.18 | 0.829
13 | ATCTCAAGGTAAAAGTTCAGTGAATCCCGAGGAT | -0.133 | 1.48 | 0.958 | 1.4 | 0.853 | 2.03 | 1.43 | 2.15 | 0.0495 | 2.62 | 2.4 | 2.29 | 1.96 | 0.614 | 2.21 | 1.94 | 0.529 | 1.6 | 1.28
14 | CCTACTGGGCAAAGGTCATTGATCAGTCAAAGCA | 1.24 | 4.2 | -0.384 | -0.183 | 4.15 | 5.26 | 1.18 | 6.18 | 1.65 | 4.49 | 4.39 | 6.27 | 4.92 | 1.48 | 6.88 | 3.05 | 0.287 | 4.36 | 2.31
15 | ATCTCGAGGTAAGACTCAGTTCAGTGAAGAACGC | -0.399 | 0.378 | 0.239 | 0.502 | 0.135 | 1.38 | 0.899 | 0.133 | -0.44 | 0.228 | 0.343 | 0.254 | 0.121 | 0.0712 | -0.00615 | 1.24 | 0.382 | 0.704 | 1.13
